# Experimental data published in PubChem BioAssay (Tox21).
# Records with an inconclusive call do not appear. A number with no mark means an inactive call. The source made the active and inactive calls. Calls come from the whole dose curve; as a rule, active = well fitted inhibition curve with a large enough effect in the repeat runs; inconclusive = weak or mixed curves, or effect the other way; inactive = no such curve, though single readings can be large or run the other way.
# Assay: qHTS assay to identify small molecule antagonists of the retinoic acid receptor (RAR) signaling pathway (AID 1159552; note: nearly all actives have a fitted effect of over 50% in size)
# Conditions: C3RL4 RARE luciferase reporter, retinol-stimulated, 6 h; series mostly up to 92.4 µM; activity, negative = inhibition: at the top concentration
# Text: National Center for Advancing Translational Sciences [NCATS]
# NIH Chemical Genomics Center [NCGC]
# U.S. Environmental Protection Agency [EPA]
# National Institutes of Environmental Health Sciences [NIEHS]
# National Toxicology Program [NTP]
# U.S. Food and Drug Administration [FDA]
# All-trans Retinoic acid (atRA) is the potent natural metabolite of retinol and plays an important role in normal embryonic development and maintenance of cellular phenotype in adult animals. atRA is the activating ligand for the retinoic acid receptors (RARs) which form heterodimers with retinoid X receptors (RXRs) on the retinoic acid response element (RARE). Through activation of the RAR/RXRs nuclear receptors, atRA regulates the transcription of a large number of protein-coding genes and regulatory RNAs. Intracellular levels of atRA are controlled by the retinol signaling pathway (RSP) that regulates the biosynthesis and catabolism of atRA to maintain physiological levels. Chemicals that interfere with the RSP can cause abnormal intracellular levels of atRA and therefore are potential developmental toxicants. To assess compounds for the potential adverse effect on embryonic development through interfering with retinol signaling, a cell-based RARE luciferase reporter gene assay was used. C3RL4 cell line (OARSA/CFSAN/FDA, Laurel, MD) was used to screen Tox21 10K compound library for identifying inhibitors of the RSP.
# Tox21 Assay Protocol Summary:
# C3RL4 cells were seeded at 1,000/well in 4 uL of assay medium into white solid 1,536-well tissue culture plates (Greiner Bio-One North America Inc. Monroe, NC) using a Multidrop Combi (Thermo Scientific, Waltham, MA) dispenser. After incubation at 37 C and 5% CO2 for an overnight, 23 nL of compounds dissolved in DMSO, positive control or DMSO only were transferred by a Pintool station (Kalypsys, San Diego, CA). One ul of 1 uM (final concentration) of Retinol was added right after the compound addition by using a Flying Reagent Dispenser (FRD) (Aurora Discovery, San Diego, CA). After 6 hr incubation at 37 C and 5% CO2, 5 uL of Amplite Luciferase reagent (AAT Bioquest Inc. Sunnyvale, CA) was added to each assay plate using an FRD. Luminescence was quantified on a ViewLux plate reader (PerkinElmer, Waltham, MA) after 30 min incubation at room temperature.
# % is set by controls: 0 for no effect and ±100 for the full control effect.
Structure (SMILES),"activity, negative = inhibition",Potency
CC(=O)N(c1onc(C)c1C)S(=O)(=O)c1ccc(N)cc1,-18.3% [at 42.5 µM],–
CCCCCCCCCCCCCCCCBr,-1.48% [at 19 µM],–
CC1(C)C2=CCCC(C)(C)[C@]23CC[C@H]1C3,-1.29%,–
CNC(=O)N(c1ccccc1)c1ccccc1,2.17%,–
O=C(O)c1ccccc1NCCc1ccccc1,107% [at 42.5 µM],–
CCOC(=O)CC(=O)C(=O)OCC,-20.1%,–
CCOC(=O)c1ccccc1OC,-3.04%,–
CCCCC(CC)CNCC(CC)CCCC (stereo not given),3.51%,–
COc1cc2[nH]c(=O)[nH]c(=O)c2cc1OC,-4.35% [at 42.5 µM],–
Cc1cc2nc3ccc(=[N+](C)C)cc-3sc2cc1N,25.5% [at 42.5 µM],–
CCCCN(CCCC)CCCOC(=O)c1ccc(N)cc1,4.24% [at 42.5 µM],–
CC(C)CCCCCOC(=O)CCCCC(=O)OCCCCCC(C)C,22%,–
Cc1oncc1C(=O)Nc1ccc(C(F)(F)F)cc1,–,inactive
COC(OC)(C(=O)c1ccccc1)c1ccccc1,-11.5%,–
CC(C)=CC=O,-0.723%,–
CCCCC(CC)C(=O)OCCOCCOCCOCCOC(=O)C(CC)CCCC (stereo not given),-8.69%,–
CCCCCCOC(=O)C(C)C,-9.79%,–
COc1cc2c(cc1OC)-c1cc(=Nc3c(C)cc(C)cc3C)n(C)c(=O)n1CC2,12.7% [at 42.5 µM],–
Nc1c(I)cc(I)c(C(=O)N(CCC(=O)O)c2ccccc2)c1I,-29.2% [at 42.5 µM],–
O=C(OCCOCCO)c1ccccc1Nc1cccc(C(F)(F)F)c1,-9.27% [at 42.5 µM],–

Structure (SMILES),"activity, negative = inhibition",Potency
CC(C)C(=O)O,-2.92%,–
CC1=CC(O)CC(C)(C)C1 (stereo not given),8.13%,–
CCCCC/C(=C\c1ccccc1)CO,-16.3%,–
COCC(O)CO (stereo not given),-17.7%,–
CC1=CC(=O)CC(C)(C)C1(O)/C=C/C(C)=C\C(=O)O (stereo not given),3.39%,–
CCN(Cc1cccc(S(=O)(=O)O)c1)c1ccc(C(=C2C=CC(=[N+](CC)Cc3cccc(S(=O)(=O)[O-])c3)C=C2)c2ccccc2)cc1,2.6% [at 42.5 µM],–
CCOC(=O)C(C)Oc1ccc(Oc2nc3ccc(Cl)cc3o2)cc1 (stereo not given),69.9%,–
C=CC(=C)CCCC(C)(C)OC(C)=O,-1.4%,–
Fc1ccccc1[C@@H](F)COC1CCC(Nc2ncnc3[nH]ncc23)CC1 (stereo not given in full),-18.2%,–
COc1ccccc1N=Nc1c(S(=O)(=O)O)cc2cc(S(=O)(=O)O)cc(NC(C)=O)c2c1O,-27.5%,–
ON(Cc1ccccc1)Cc1ccccc1,64%,–
Cc1ccc(/C=N/n2c(-c3ccccc3)csc2=S)cc1,-10.5% [at 42.5 µM],–
C[N+]1(C)CCC(=C(c2ccccc2)c2ccccc2)CC1,2.55% [at 42.5 µM],–
O=C(NCCCN1CCOCC1)c1ccc(Cl)cc1,52.5% [at 42.5 µM],–
CO[C@H]1O[C@H](CO)[C@@H](O)[C@H](O)[C@H]1O,47.4%,–
CC1(C)C(=O)N(Br)C(=O)N1Cl,-19.7%,–
CCC(C(=O)OCCOCCN(CC)CC)c1ccccc1 (stereo not given),1.73% [at 42.5 µM],–
CCCC1C(CC)=CC(CC)=CN1c1ccccc1 (stereo not given),-2.15%,–
Cc1cnc(C)c(C)n1,-1.25%,–
CC(CCc1ccc2c(c1)OCO2)NN (stereo not given),24.9% [at 42.5 µM],–
